Test [1] is described as follows: Plasmodium falciparum growth inhibition, primary screen, strain 3D7, DAPI fluorescence, 100 nL (AID 1184).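 Note: parasites grown inside human red blood cells in medium with human serum.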 Particulars: P. falciparum 3D7 growth, 3 d, higher = more signal.
In test [2] the target is Homeobox protein Hox-A13 (Mus musculus) (UniProt Q62424). Kind of test: inhibitors of HoxA13-DNA binding, primary screen, biochemical, fluorescence polarization, labeled oligonucleotide (AID 1185). Particulars: 15 min, higher = more signal, called active from +8 up or from −8 down.
Test [3] can be described thus: inhibitors of hydroxyurea-induced Chk1 phosphorylation, primary screen, imaging, HeLa, phospho-Chk1 antibody, percent positive cells (AID 1186). Particulars: hydroxyurea-induced phospho-Chk1 immunofluorescence imaging, higher = more signal.
A short description of test [4]: inhibitors of hydroxyurea-induced Chk1 phosphorylation, primary screen, imaging, HeLa, phospho-Chk1 nuclear intensity (AID 1187). Note: test concentration not given here. Particulars: hydroxyurea-induced phospho-Chk1 immunofluorescence imaging, higher = more signal.

The text below walks through data of PubChem BioAssay.

Calls of active or inactive are those of the source. Unless noted, the rule behind the calls is not given here.

Chain of Homeobox protein Hox-A13 (Mus musculus) (Q62424 whole entry, looked up): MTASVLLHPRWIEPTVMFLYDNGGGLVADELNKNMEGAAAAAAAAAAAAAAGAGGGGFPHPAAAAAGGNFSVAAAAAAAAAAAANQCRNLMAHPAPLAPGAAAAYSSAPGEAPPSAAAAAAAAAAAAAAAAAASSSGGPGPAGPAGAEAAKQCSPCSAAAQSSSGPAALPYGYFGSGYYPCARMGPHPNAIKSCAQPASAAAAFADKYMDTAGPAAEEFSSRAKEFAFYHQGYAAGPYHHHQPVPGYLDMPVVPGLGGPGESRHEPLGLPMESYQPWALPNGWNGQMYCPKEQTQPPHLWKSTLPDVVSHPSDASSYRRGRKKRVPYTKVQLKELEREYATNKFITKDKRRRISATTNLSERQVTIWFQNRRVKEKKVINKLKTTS

As for `C=CCN1C(=O)[C@@]2(O[C@@H](CCn3cc(CCO)nn3)[C@H]([Si](C)(C)c3ccc(OC)cc3)[C@H]2C)c2cc(N3C(=O)c4cccc5cccc3c45)ccc21`, the z-score in test [1] was -2.85; in test [2] it was -5.26 (inactive); in test [3] it was -1.11 (inactive); in test [4], -0.144 (inactive).

As to `C=CCC(OC(C)=O)[C@@H]1[C@@H](N(Cc2cc3ccccc3o2)C(=O)c2ccc(-c3ccccc3)cc2)c2cc(OCCCO)ccc2N1C(=O)c1ccc(-c2ccccc2)cc1` (stereo not given in full), the z-score in test [1] is -1.63; in test [2], -0.639 (inactive); in test [3], -0.604 (inactive); in test [4], -0.195 (inactive).

Take `C=CCN1C(=O)[C@@]2(O[C@@H](CCn3cc(CCO)nn3)[C@H]([Si](C)(C)c3ccc(OC)cc3)[C@H]2C)c2cc(NC(=O)c3ccc(OC)cc3)ccc21`: the z-score in test [1] was -2.65; in test [2], -4.19 (inactive); in test [3], 1.09 (inactive); in test [4], 1.28 (inactive).

Turning to `O=C1c2ccccc2C(=O)c2cc([C@H]3Oc4ccccc4S(=O)(=O)N4CCC[C@@H]34)ccc21`, the z-score in test [1] was -1.27; in test [2], -3.19 (inactive); in test [3] it was -0.4 (inactive); in test [4] it was -0.252 (inactive).

For the molecule `COC(=O)[C@@]1(CCC(=O)OC(C)(C)C)COC(c2ccc(OCCCO)cc2)=N1`, the z-score was -0.478 in test [1], -2.57 (inactive) in test [2], -0.14 (inactive) in test [3] and 0.264 (inactive) in test [4].

Take `COc1ccc(C#Cc2ccc3c(c2)[C@]2(C(=O)N3)[C@H](c3ccc(O)cc3)N3[C@H](c4ccccc4)[C@H](c4ccccc4)OC(=O)[C@H]3[C@@H]2C(=O)N2CCN(c3ncccn3)CC2)cc1`: the z-score in test [1] is -2.28; in test [2], 0.562 (inactive); in test [3] it was 0.396 (inactive); in test [4], 0.583 (inactive).

Turning to `Cc1ccc(S[C@]2(C(=O)NCC(C)C)CC(=O)N(C(C)C)[C@@H]2c2ccc(CO)cc2)cc1`, the z-score in test [1] was -1.79; in test [2] it was 1.8 (inactive); in test [3], -0.273 (inactive); in test [4] it was -0.0385 (inactive).

For `CCOC(=O)C[C@H]1[C@H](OC(=O)Cc2ccc3c(c2)OCO3)[C@@H](NC(=O)c2ccc3ccccc3c2)c2cc(OCCCO)ccc2N1C(=O)c1ccc2ccccc2n1`, the z-score is -1.29 in test [1], -2.66 (inactive) in test [2], -0.926 (inactive) in test [3] and -0.612 (inactive) in test [4].

For `COc1ccc([Si](C)(C)[C@H]2[C@H](CC(=O)N(CCO)Cc3ccccc3)O[C@@]3(C(=O)N(Cc4ccc(N5CCOC5=O)cc4)c4ccccc43)[C@@H]2C)cc1`, the z-score in test [1] is -1.04; in test [2], -1.48 (inactive); in test [3], -0.0614 (inactive); in test [4], 0.0752 (inactive).

With `CO[C@H]1O[C@H](CO)[C@@H](OC(=O)Nc2ccccc2)[C@H](OC(=O)Nc2ccccc2-c2ccccc2)[C@H]1OC(=O)Nc1ccccc1-c1ccccc1`, the z-score was -1.81 in test [1], -3.12 (inactive) in test [2], -0.796 (inactive) in test [3] and -0.793 (inactive) in test [4].

Consider `COCCOC(=O)N1C(=O)[C@@]2(c3ccccc31)[C@H](C(=O)Nc1nc3ccccc3s1)[C@H]1C(=O)O[C@H](c3ccccc3)[C@H](c3ccccc3)N1[C@@H]2c1ccc(O)cc1`, for which the z-score in test [1] is 0.112; in test [2], 0.895 (inactive); in test [3], -0.2 (inactive); in test [4], 0.3 (inactive).

With `Cc1ccc(S[C@]2(C(=O)NC3CC3)CC(=O)N(Cc3ccccc3C(F)(F)F)[C@@H]2c2ccc(CO)cc2I)cc1`, the z-score in test [1] was -0.215; in test [2] it was -1 (inactive); in test [3], 0.104 (inactive); in test [4] it was 0.576 (inactive).

As for `CC(C)C[C@@H]1NC(=O)[C@@]23C(=O)N[C@@H](Cc4ccccc4)C2[C@H](C)[C@@]2(C)O[C@H]2C3/C=C/C/C=C\CNC(=O)[C@H](Cc2ccccc2)NC1=O` (stereo not given in full), the z-score in test [1] is -1.46; in test [2], -5.15 (inactive); in test [3], 0.03 (inactive); in test [4], 0.356 (inactive).

Take `CCCNC(=O)[C@@H]1c2ccccc2C(=O)N(Cc2cc(C(F)(F)F)cc(C(F)(F)F)c2)[C@H]1c1ccc(CO)cc1`: the z-score was -1.64 in test [1], -1.94 (inactive) in test [2], -0.319 (inactive) in test [3] and 0.0789 (inactive) in test [4].

In the case of `COC(=O)C1=CC(CCCO)=CC(C2CC2)N(Cc2cc3c(cc2Br)OCO3)C=C1C(=O)OC` (stereo not given), the z-score in test [1] was -0.963; in test [2], -4.63 (inactive); in test [3], -0.203 (inactive); in test [4] it was -0.201 (inactive).

As to `CO[C@H]1O[C@H](CO)[C@@H](OC(=O)Nc2ccccc2)[C@H](OC(=O)Nc2ccc3c(c2)OCO3)[C@H]1OC(=O)Nc1ccc2c(c1)OCO2`, the z-score in test [1] is -2.2; in test [2] it was -7.83 (inactive); in test [3], -0.935 (inactive); in test [4], -0.967 (inactive).

Consider `CC(C)CCC[C@@H](C)[C@H]1CC[C@@]2(C)C3=C(CC[C@]12C)[C@@]1(C)CC[C@H](OC(=O)CCl)C(C)(C)C1CC3` (stereo not given in full), for which the z-score in test [1] is -0.0992; in test [2] it was -0.128 (inactive); in test [3] it was -0.199 (inactive); in test [4], -0.281 (inactive).

`O=C1O[C@@H](c2ccccc2)[C@@H](c2ccccc2)N2[C@@H](c3ccc(OCCO)cc3)[C@]3(C(=O)Nc4ccc(C#CC5(O)CCCCCC5)cc43)[C@@H](C(=O)NC[C@H](O)c3ccccc3)[C@H]12`: the z-score in test [1] is -2.21; in test [2] it was -1.22 (inactive); in test [3], 0.0477 (inactive); in test [4], 0.343 (inactive).

Consider `C=C(/C(=C/C[C@H](OC(C)=O)c1cccc(OCCO)c1)c1cc(C(=O)OC)ccc1OC)C(C)C`, for which the z-score in test [1] was -1.79; in test [2], -4.34 (inactive); in test [3], 0.209 (inactive); in test [4] it was 0.641 (inactive).

Turning to `COCCOC(=O)N1C(=O)[C@@]2(c3cc(C#CCCO)ccc31)[C@H](c1ccccc1OCCO)N1[C@H](c3ccccc3)[C@H](c3ccccc3)OC(=O)[C@H]1[C@@H]2C(=O)NC[C@H](O)c1ccccc1`, the z-score in test [1] is -2.08; in test [2], -0.117 (inactive); in test [3] it was -0.29 (inactive); in test [4], -0.429 (inactive).
